In the supplement of paper PMC7057948, “A genome-wide approach for identification and characterisation of metabolite-inducible systems” (Nature Communications, 2020):

system: KynR/P_H16_RS14030 L-kynurenine biosensor (pEH136); test: relative induction of RFP reporter vs primary effector; higher = stronger activation; conditions: inducer concentration 5 mM; 6 h; Cupriavidus necator H16; minimal medium + 0.4% gluconate
Description: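 Orthogonality screen of 21 primary inducers against 21 transcription factor/inducible promoter–mRFP biosensors in C. necator H16 in minimal medium, robotic 96-well format, 5 mM inducer, 30 °C. OD-normalised RFP fluorescence was read 6 h later and expressed as relative induction (%) = 100 × (FL compound − FL uninduced)/(FL primary inducer − FL uninduced); mean of n=4. Cognate pairs (100% by definition) omitted.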

Compound	relative induction of RFP reporter [%]
O=C(O)C1CCCCC1 [cyclohexane-1-carboxylate]	0.977
OC1OC[C@H](O)[C@H](O)[C@H]1O (mixture of isomers) [L-arabinose]	0.181
N[C@@H](Cc1ccc(O)cc1)C(=O)O [L-tyrosine]	0.164
NCCC(=O)O [β-alanine]	-0.589
CC(=O)C(C)O (configuration not stated) [acetoin]	0.0145
O=C(O)CS(=O)(=O)O [sulfonatoacetate]	0.55
O=c1[nH]c(=O)c2nc[nH]c2[nH]1 [xanthine]	0.0316
O=C(O)c1ccccc1O [salicylate]	-0.248
O=C(O)c1ccc(O)c(O)c1 [3,4-dihydroxybenzoate]	0.138
C=CC(=O)O [acrylate]	0.406
O=C(O)C(=O)c1ccccc1 [phenylglyoxylate]	0.112
O=C(O)c1ccccc1 [benzoate]	-0.112
O=CO [formate]	0.482
O=C(O)CCO [3-hydroxypropanoate]	-0.395
O=C(O)C(O)C(O)C(=O)O (configuration not stated) [tartrate]	0.0585
C=C(CC(=O)O)C(=O)O [itaconate]	-0.472
N[C@@H](Cc1ccccc1)C(=O)O [L-phenylalanine]	1.98
